Each structure is given as a SMILES string. Out of some 52,000 compounds screened, about 4,300 (8.3%) were called active. Cut-off read from the data, not from the text of the source: active = survival mostly below about 52% (no sharp cut-off); inactive = mostly above about 56%. For the sample, actives were picked, then their nearest neighbours and some compounds at random.

This experiment concerns DeltatarO mutant. Description: growth inhibition of S. aureus wild type versus tarO mutant, primary screen, teichoic acid synthesis inhibitors, RN4220, OD600 (AID 463173). As to conditions: OD600, 18 h, active compounds read low, screened at 18.75 µg/mL (by protocol).
Regarding `O=c1c2sc3ccccc3c2n(Cc2cccc(F)c2)c(=O)n1Cc1ccccc1`, the survival is 78% (inactive).

For `CC(C)CNC(=O)N1[C@H](c2cccs2)[C@@H](C)C(=O)[C@@H](C)[C@@H]1c1cccs1`, the survival was 54% (inactive).

For the molecule `Cc1ccc2c(c1)c1c3n2CCN(C(=O)c2cccc(C(F)(F)F)c2)C3CCC1` (configuration not stated), the survival was 14% (active).

`O=C(O)CCCNC1C=CS(=O)(=O)C1` (configuration not stated): the survival was 91% (inactive).

For `Cc1ccc2c(c1)sc1nc(=O)n(-c3cccc(Cl)c3)c(=O)n12`, the survival was 85% (inactive).

Turning to `CCn1c(C(=O)Nc2cc(Cl)ccc2C)cc2sc(Cl)cc21`, the survival is 77% (inactive).

Turning to `Cc1ccc(C(=O)N2CCCCC2)cc1NC(=O)c1nsc2ccccc12`, the survival is -4% (active).

As to `COc1ccc(S(=O)(=O)c2c(C)c(NS(=O)(=O)c3ccccc3)cc(C)c2O)cc1`, the survival is 67% (inactive).

Take `CC(C)c1ccc(OCc2cc(=O)n3c4c(sc3n2)CCCC4)cc1`: the survival was 73% (inactive).

As to `Cc1cccc(N(CC(O)Cn2c3ccccc3c3ccccc32)S(=O)(=O)c2ccc(F)cc2)c1` (configuration not stated), the survival is 58% (inactive).

`Cc1cccc(-n2ncc3c(NC4CCCC4)ncnc32)c1`: the survival was 69% (inactive).

Turning to `COC(=O)c1c(SCC(=O)Nc2ccccc2OC)[nH]c2ccccc2c1=O`, the survival was 55% (inactive).

As to `CCOc1ccc(CNC(=O)Nc2ccc3c(c2)N(C)C(=O)c2ccccc2S3)cc1`, the survival was 75% (inactive).

`COc1ccc(-c2nc3scc(CCNS(=O)(=O)c4ccccc4F)n3n2)cc1`: the survival was 90% (inactive).

In the case of `CCOC(=O)c1ccccc1NC(=O)CSc1ccc(-c2sc(-c3ccccc3)nc2C)nn1`, the survival was 34% (inactive).

`COCCCNC(=O)CSC1=Nc2ccccc2C2=NC(CCC(=O)NCc3ccccc3OC)C(=O)N12` (configuration not stated): the survival is 78% (inactive).

As to `O=C(Cc1ccccc1)Nc1c(C(=O)N2CCN(c3ccc(F)cc3)CC2)oc2ccccc12`, the survival was 49% (inactive).

With `CC(=O)Nc1cc(-c2nc3cc(Cl)ccc3o2)ccc1C`, the survival is 51% (inactive).

Consider `Cc1ccc(-c2c(CN3CCN(c4cccc(C)c4C)CC3)csc2C)cc1`, for which the survival is 21% (active).

Take `CCOc1ccc(CCNC(=O)c2ccc3c(c2)nc2n3CCOC2)cc1OCC`: the survival is 79% (inactive).

As for `Cc1cc(C)nc(N2CCCC(C)C2)n1` (configuration not stated), the survival was 87% (inactive).

Consider `COc1ccc(CCNC(=O)c2cc(=O)c3ccc(C)cc3o2)cc1OC`, for which the survival was 62% (inactive).

Consider `CC(C)(C)c1ccc(C2Sc3ccccc3NC3=C2C(=O)c2ccccc23)cc1` (configuration not stated), for which the survival is 98% (inactive).

Regarding `COC(=O)c1nc(C(=O)OC)c(C(=O)OC)nc1C(=O)OC`, the survival was 95% (inactive).

In the case of `CCc1c(C)sc(NC(=O)c2cc(-c3cccc(Cl)c3)on2)c1C#N`, the survival is 69% (inactive).

Turning to `CC(NC(=O)c1ccc(Cn2c(=O)c3cccn3c3cccnc32)cc1)c1ccccc1` (configuration not stated), the survival was 101% (inactive).

Regarding `CCOC(=O)c1ccc(NC(=O)C2CC(=O)NC(=Nc3ccc(C)c(C)c3)S2)cc1` (configuration not stated), the survival was 47% (active).

For the molecule `Cc1ccc(C)c(N2CCN(C(=O)C3CCN(S(=O)(=O)c4cn(C)cn4)CC3)CC2)c1`, the survival was 64% (inactive).

In the case of `CCOc1ccc(S(=O)(=O)N2Cc3ccccc3CC2C(=O)Nc2ccc(NC(C)=O)cc2)cc1` (configuration not stated), the survival is 69% (inactive).

Regarding `O=C(c1ccc2c(c1)N(Cc1ccc(F)cc1)C(=O)c1ccccc1S2(=O)=O)N1CCCCCC1`, the survival is 71% (inactive).

On to `Cc1ccccc1NC(=O)CSc1nc2ccc(NC(=O)c3cccs3)cc2s1`, for which the survival was 91% (inactive).

As to `S=C(NCCCN1CCOCC1)N1CCN(c2ccccc2)CC1`, the survival was 84% (inactive).

Turning to `CCn1c(SCC(=O)c2ccccc2)nnc1-c1cccc(Cl)c1`, the survival is 39% (active).

As for `COc1cccc(NC(=O)CCN2CCN(CCO)CC2)c1`, the survival was 158% (inactive).

Consider `CCC1(C)CC(=O)c2c(ccc3oc(C(=O)Nc4ccc(C(C)=O)cc4)c(C)c23)O1` (configuration not stated), for which the survival is 78% (inactive).

As to `Cc1ccc(C(=O)c2cn(Cc3c(F)cccc3Cl)c3nc(C)ccc3c2=O)cc1`, the survival is 62% (inactive).

For the molecule `COc1cccc(NC(=O)c2sc3nc(C)c(C(=O)Nc4ccc(C)cc4C)c(-c4cccs4)c3c2N)c1`, the survival was 122% (inactive).

In the case of `Cc1ccc(C)c(N2CCN(c3ncnc4onc(C)c34)CC2)c1`, the survival is 90% (inactive).

In the case of `CN(C)c1ccc(C(CNC(=O)c2ccccc2Cl)N2CCc3ccccc32)cc1` (configuration not stated), the survival is 37% (active).

With `CCOc1ccc(CNC(=O)c2ccc3nc(C(C)C)oc3c2)cc1`, the survival was 76% (inactive).

`COc1ccc2c(CNCCc3cccs3)c(C(=O)O)n(Cc3ccccc3C)c2c1`: the survival was 94% (inactive).

For `COC(=O)c1ccc(NC(=O)CN(C)S(=O)(=O)c2ccc(Br)s2)cc1`, the survival is 73% (inactive).

As to `Cc1ccc(CNc2ccc(-c3nc(-c4ccccn4)no3)cc2[N+](=O)[O-])cc1`, the survival is 104% (inactive).

As for `CCc1nc(-c2cc(S(=O)(=O)N3CCN(c4ccc(F)cc4)CC3)ccc2OC)no1`, the survival was 49% (inactive).

Regarding `CCOc1ccc(-n2c(SCC(=O)NC3CCCCC3)nc3c([nH]c4ccccc43)c2=O)cc1`, the survival was 92% (inactive).

With `COc1ccccc1N1CCN(C(=O)Cn2c(=O)n3nc(-c4cccc(F)c4)nc3c3ccccc32)CC1`, the survival was 71% (inactive).

Regarding `CCC1CN(C(=O)Nc2cccc3c2CCCC3)c2ccccc2O1` (configuration not stated), the survival is 56% (inactive).

On to `CCn1c(=O)c2cc(C(=O)N(CCCOC(C)C)Cc3ccco3)sc2c2ccccc21`, for which the survival is 8% (active).

Consider `CCc1ccc2oc(-c3cc(NC(=O)c4cccs4)ccc3Cl)nc2c1`, for which the survival is 19% (active).

With `CCN(CC)c1ccc2cc(-c3nnc(-c4cccc(Cl)c4)o3)c(=O)oc2c1`, the survival is 69% (inactive).

With `Cc1ccc(-c2cc(C(=O)NCc3ccccc3Cl)c3ccccc3n2)cc1C`, the survival was 68% (inactive).

In the case of `Oc1c(C(Nc2ccccn2)c2ccccc2F)ccc2cccnc12` (configuration not stated), the survival is 102% (inactive).

Turning to `COc1ccc(S(=O)(=O)N2CCN(c3cccc(C)c3C)CC2)c2ccccc12`, the survival was 152% (inactive).

As to `CCc1ccc(NC(=O)c2sc3nc(C)cc(C)c3c2NC(=O)c2ccccc2OC)cc1`, the survival is 69% (inactive).

As to `O=C(CCc1ccccc1)N/N=C/c1ccco1`, the survival was 104% (inactive).

With `Cc1ccc(-c2nc(C)c(CCNS(=O)(=O)c3ccccc3F)s2)cc1`, the survival is 76% (inactive).

In the case of `Cc1ccc(C)c(N2CCN(C(=O)c3nn(C)c4c3CS(=O)(=O)c3ccccc3-4)CC2)c1`, the survival is 49% (active).

For `CC1CCC(N2CC(=O)N(C3CCCC3)C(c3ccc(Cl)cc3)C2=O)CC1` (configuration not stated), the survival is 79% (inactive).

Consider `Cc1ccccc1C(=O)Nc1cccc(OCc2cc(=O)n3c(C)csc3n2)c1`, for which the survival is 96% (inactive).

With `Cc1ccc(CNC(=O)c2ccc3c(c2)c(C)c(C)n3Cc2ccc(Cl)cc2)o1`, the survival was 75% (inactive).

Take `O=c1oc2ccccc2cc1-c1cn2cc(Cc3cc(Cl)ccc3Cl)sc2n1`: the survival was 52% (active).

With `CCOC(=O)Cn1cnc2onc(-c3ccc(F)cc3)c2c1=O`, the survival was 141% (inactive).

For `Cc1cc(C)c(NC(=O)C(=O)NCCc2csc(-c3ccc(F)cc3)n2)c(C)c1`, the survival was 67% (inactive).

As for `O=C(c1[nH]c2ccccc2c1Sc1ccc(Cl)cc1)N1CCCCC1`, the survival is 11% (active).

`Cc1cc(C)cc(NC(=O)Cn2c(C)cc(C)c(C#N)c2=O)c1`: the survival is 89% (inactive).

As to `COCCNc1ccc(-c2nc(-c3ccncc3)no2)cc1[N+](=O)[O-]`, the survival is 77% (inactive).

Regarding `O=C(Nc1ccc(O)c(-c2nc3ccccc3o2)c1)c1cccs1`, the survival was 75% (inactive).

Consider `CN1C(=O)c2ccccc2Sc2ccc(NC(=O)NCc3ccc(Cl)cc3)cc21`, for which the survival is 96% (inactive).

As for `COCCNC(=O)Cn1nc(C)c2c(C)n(-c3ccc(C)cc3)nc2c1=O`, the survival is 135% (inactive).

For the molecule `CN1C(=O)Cc2cc(S(=O)(=O)CCC(=O)Nc3ccccc3)ccc21`, the survival was 83% (inactive).

As to `COc1ccc(Nc2nc(N)nc(CSc3nc4ccccc4s3)n2)cc1`, the survival is 21% (active).

Turning to `COc1ccc(CNC(=O)CCCn2c(=O)c3cccn3c3ccc(F)cc32)cc1OC`, the survival was 53% (inactive).

Regarding `O=C(Nc1cccnc1N1CCOCC1)c1cc2ccccc2oc1=O`, the survival was 79% (inactive).

Consider `CCOc1ccccc1NC(=O)c1cc(=O)c2ccc(C)cc2o1`, for which the survival is 44% (active).

For the molecule `CSc1cccc(NC(=O)N2CCN(S(=O)(=O)c3ccc4c(ccn4C)c3)CC2)c1`, the survival is 58% (inactive).

On to `CCOc1ccc(CCNC(=O)CCCn2c(=O)c3cccn3c3cccnc32)cc1OCC`, for which the survival was 93% (inactive).

For `CCC(=O)N1c2ccccc2CC1C(=O)NCc1ccc(CC)cc1` (configuration not stated), the survival was 100% (inactive).

In the case of `COc1ccc(CNC(=O)CCc2nc(-c3ccc(OC)cc3)no2)cc1`, the survival is 96% (inactive).

As for `COc1ccc(CCNc2nc(-c3ccc(C)cc3)cc(C(F)F)n2)cc1OC`, the survival was 87% (inactive).

`COc1cc(NC(=O)C(CC(C)C)N2Cc3ccccc3C2=O)cc(OC)c1` (configuration not stated): the survival is 108% (inactive).

As to `COc1ccc(CCNC(=O)c2ccc3c(c2)sc2nc(-c4ccccc4)cn23)cc1OC`, the survival is 47% (active).

Consider `CC(=O)Nc1c(C)nn(-c2ccccc2)c1N1CCC(C(=O)Nc2ccc(F)cc2Cl)CC1`, for which the survival is 76% (inactive).

Turning to `CC(C)c1ccc(NC(=O)C(Cc2ccccc2)n2cccc2)cc1` (configuration not stated), the survival is 23% (active).

Turning to `COc1ccc(-c2nc3ccccc3s2)cc1NC(=O)COc1ccc(C)cc1`, the survival is 129% (inactive).

`CCC(Sc1nnc(C)n2c1cc1occc12)C(=O)Nc1ccccc1OC` (configuration not stated): the survival was 77% (inactive).

As for `CCN(c1cccc(C)c1)S(=O)(=O)c1nnc(NC(=O)c2cccs2)s1`, the survival was 21% (active).

`CC1CCCCN1c1c(S(=O)(=O)c2ccc(Cl)cc2)cnc2ccccc12` (configuration not stated): the survival is 102% (inactive).

As to `CN(C(=O)c1cc2c(=O)oc3ccccc3c2s1)c1ccc(F)cc1`, the survival was 60% (inactive).

Take `CCC(=O)N1c2ccccc2CC1C(=O)NCCc1ccccc1C` (configuration not stated): the survival is 71% (inactive).

For the molecule `CCOc1ccccc1NC(=O)Cn1nnc2sc(-c3ccccc3)cc2c1=O`, the survival was 39% (active).

Take `N#Cc1cc2c(cc1C#N)Oc1ccccc1O2`: the survival is 103% (inactive).

For the molecule `O=c1c2oc3ccccc3c2n(Cc2ccccc2F)c(=O)n1Cc1ccccc1`, the survival was 46% (active).

These data come from PubChem BioAssay AID463173 (ICCB-Longwood Screening Facility, Harvard Medical School, 2010).
